Laboratory results: the supplement of paper PMC6555819

System: PPARg DBDmut IVT, anti-PPARg (DBD mutation: PPARg1 K132A/R137A, NR concentration 270 nM)
Assay: PBM binding z-score (relative to random genomic background probes); higher = stronger binding; sequences stand for … in GC…GCGATTGACAGCGTAGAATGAAGG
Procedure, shortened: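 Binding z-scores were set against random background probes. The data came from custom Agilent 4×180K protein-binding microarrays carrying double-stranded probes with 34-nt variable regions, incubated 1 h with ligand-free nuclear receptor dimers. Partner-specific antibodies detected binding, and scanned fluorescence was regression-normalized.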

| Sequence | PBM binding z-score |
| --- | --- |
| TCATATAGGTACATGCTAGGTGAAAGTCCGATCT | 1.54 |
| CGAACTAAGTCAAGGACAGTGAATCTCCGCACGC | -0.249 |
| AATACAGGGTCACTAGGCGAGAGTAGGTACGAAT | 0.921 |
| CGTCCAAGGTCAAAGGTCAGAGAAGAGATGACGG | 0.47 |
| TATAGTTGGTCAAAGGTCACACACTCGAAATGCG | 3.69 |
| TTACCAAGGTGAAAGGTTGTTGATGCACGCCTTG | 0.316 |
| ACTAGCAGGCCAAGTTTGGGTCGCTCAAACAAAG | -0.527 |
| CTCGAAAGGTCGTGCTCAGGTGAGTAGACCAAAC | 0.659 |
| GGAACGAGGGCATTCTAGTTGATAGCATGGCGAT | -0.214 |
| CCAGACAGCTGAAAGGTAACTCAGTCTGGTACGC | -0.671 |
| CGAACTAGGTCATCCAGAACAGTGAATACATTGA | 4.45 |
| TCTTGTAGATCAGCAGATTAAGAAAGCTGGCCAA | 0.452 |
| ACTATTAGTTGACTTAGGGAAACCGATACGACGC | 1.45 |
| CGAACTGGGTCATTGACAGGACAGTGAATAGTAA | 1.35 |
| TCTCGGAGGACACCAAGGTCAGAGCTTTCCAGAG | -0.885 |
| TCTTGTAGACCAATAGAGGTTAAGAAAGTGCGCT | 0.346 |
| GCTAGTTGGTCAGTAAAAAGTCACACACCGGTCG | 0.69 |
| AGAACGAGGGCAGGCTGAGTTGATAGCAGAGTAG | -0.0164 |
| CCGAGGAGGTTATGGGGCATTCAGGCAACGGTGA | -0.847 |
| CCTAGCAGGCCAATCTGGGTTACTCAAGGCTTGA | -1.24 |

| Sequence | PBM binding z-score |
| --- | --- |
| ACTATTAGTTGACTTAGGGCAAGCGATACGACGC | 1.04 |
| CCTTACGGGGCACTGACAGGTTATAGCATTTGGA | -0.753 |
| ATATGTAGGTTATAGGGTCATTCAGTTTGCGCAT | 1.57 |
| ATCTCTAAGTAACAAGTTCAGTGAAAGAGAGGAC | 0.883 |
| AGTGAAAGTTCATCTAGGTAACGTAAGATATGCT | 1.64 |
| TCTAGTAGATCAATAGAGGTTAAGAAAGTGCGCT | 0.138 |
| CCTACTGGGCCAAGGTTATTGATCAGTCAAAGCA | -0.723 |
| ATATGTAGGTTAATGGTCATTCAGGTTGGTTCGC | 3.57 |
| GATACAGGGTCAGCTAGAGGCCAGTGTATGGAAA | -0.378 |
| TAGCCTAGGTCAGGTCGGGCCAGTATACGCTATA | -1.44 |
| GCCTGTAGATCAAGGTTAAGAAAGACTAAGCTAA | -0.208 |
| CCTATTAGTTAACCATAAGGGCAACCGAAGCTCG | 0.763 |
| TAGCCTAGGTCAGATCGGGCCAGAATACGCTATA | -0.739 |
| CCTGCTAGGTCATGGTCAGATAATCTACAGTATG | 0.147 |
| AGACTGAGGTTAAGATCAGGGAAACAGAATACAT | -0.0692 |
| GGAACGAGGGCATTCGAGTTGGTAGCATGGCGAT | 0.13 |
| TTACCAAGATGAGCTGAGGTCGTTGATCCAACTC | -0.456 |
| TCGGCTAGGTCAGTTGGTCAGCTAACGAGCTGCC | -0.778 |
| TCTTGTAGATCAAGCCGGTTAAGAAAGCCTGAGT | -0.013 |
